Bioassay records deposited in PubChem BioAssay by National Center for Advancing Translational Sciences (NCATS).
Hits are enriched below; roughly 2.3% of the tested compounds scored in any of these assays.
A549 tox-1: kills or reduces viability of A549 cells in Nrf2 counter-screen | A549 ARE-Fluc cells, CellTiter-Fluor viability, 18-24 h | 390,000 compounds, 0.16% hits | Potency, µM (titrated, usually from 46 µM), for inactives: at the top dose activity change, negative = cytotoxicity, hits mostly inhibitors; also: % is scaled to controls: 0 for no effect and ±100 for the full control effect
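Cytotoxicity counterscreen: CellTiter-Fluor fluorescence was measured in A549 ARE_Fluc cells after 18-24 h of compound exposure in a concentration series. The subsequent BugLite luminescent read reports ARE-luciferase activity.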
Nrf2 block: blocks Nrf2 signaling; Potency, µM (titrated, usually from 46 µM), for the others: top-dose activity change, negative = inhibition, most hits filed as inhibitors; 360,000 compounds, 2.1% hits; A549 ARE-Fluc reporter, luciferase luminescence, 18-24 h; AID 504444; also: % is scaled to controls: 0 for no effect and ±100 for the full control effect; nearly all actives have a fitted effect of over 60% in size
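Cells were seeded and rested 2 h, then exposed to compounds for 18-24 h. CellTiter-Fluor was read first as a viability measure. BugLite was added 15 min before the final luminescent read of ARE-luciferase activity in A549 cells.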
Rango complex inh: inhibitors of Rango-importin beta complex formation | Potency, µM (series often up to 92.2 µM), for inactives: at the highest dose inhibition of complex formation | 340,000 compounds, 0.031% hits | Rango CFP/YFP FRET sensor + importin beta, 45 min | AID 540263 | Q14974; calls by dose curve;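 also: 0% = DMSO wells and 100% = buffer wells lacking importin beta; nearly all actives have a fitted effect of over 15% in size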
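FRET biosensor (snurportin 1 IBB flanked by EYFP and cerulean), 50 nM, with compound 5 min, then 0.125 microM importin beta in PBS, 1 mM DTT, 0.02% Tween-20, 0.1% BSA. CFP/YFP ratio read after 45 min at room temperature; pre-read flags interference.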
Rango dissoc inh: prevents RanGTP from dissociating the Rango-importin beta complex. O95149+P62826. Biochemical FRET Rango-importin beta, RanGTP-induced dissociation. Potency, µM (doses to about 46.1 µM), inactives show at the highest dose activity change, negative = inhibition. 340,000 compounds, 0.071% hits. AID 540253; calls by dose curve; also: % of control where 0% means no effect; nearly all actives have a fitted effect of over 45% in size
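Compounds sat 5 min at room temperature with 0.1 uM Rango biosensor plus 0.25 uM importin beta, then FRET pre-read. RanGTP-RCC1 (0.6 uM Ran, 2mM GTP, 0.2 uM RCC1) added for 45 min, and the CFP/YFP post-read measured blocked complex dissociation.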
Nrf2 activator: activators of Nrf2 (ARE) signaling; AID 624171; 410,000 compounds, 0.31% hits; AREc32 ARE-luciferase reporter (MCF7-derived line), luminescence, 24 h; Potency, µM (titrated, usually from 46.1 µM), for inactives: at the top dose activation, actives largely listed as activators; also: % of control where 0% means no effect; nearly all actives have a fitted effect of over 65% in size
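AREc32_Fluc, 1000 cells/well, OPTI-MEM + 5% FBS, o/n 37 deg C 5% CO2; 23 nL cpd by pin tool, 24 hr; Steady-Glo 30 min RT, luminescence.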
FLuc counter 3: firefly luciferase inhibition, Nrf2 hit validation; shares compounds with Nrf2 block; purified firefly luciferase, luminescence inhibition; Potency, µM (highest dose often 57.5 µM), inactives show at the top dose activity change, negative = inhibition, actives largely listed as inhibitors; 1,400 compounds, 4% hits; also: % is scaled to controls: 0 for no effect and ±100 for the full control effect; nearly all actives have a fitted effect of over 65% in size
Target sequence (P08659 whole entry, looked up): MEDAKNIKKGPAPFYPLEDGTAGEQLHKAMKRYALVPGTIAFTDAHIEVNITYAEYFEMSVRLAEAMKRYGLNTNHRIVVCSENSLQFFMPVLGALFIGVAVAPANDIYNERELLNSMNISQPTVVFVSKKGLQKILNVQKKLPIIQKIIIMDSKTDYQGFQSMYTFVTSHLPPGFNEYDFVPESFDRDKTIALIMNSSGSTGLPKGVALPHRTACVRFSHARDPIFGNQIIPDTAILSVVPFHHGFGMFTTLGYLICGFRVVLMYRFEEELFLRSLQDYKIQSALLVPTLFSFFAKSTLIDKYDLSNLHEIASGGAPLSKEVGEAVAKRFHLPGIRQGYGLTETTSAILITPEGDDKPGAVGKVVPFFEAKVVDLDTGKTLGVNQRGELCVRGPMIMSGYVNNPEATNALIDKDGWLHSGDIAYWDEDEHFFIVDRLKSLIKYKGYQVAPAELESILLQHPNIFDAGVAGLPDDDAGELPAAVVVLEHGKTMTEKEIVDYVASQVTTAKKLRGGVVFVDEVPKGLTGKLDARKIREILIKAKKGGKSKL
A549 tox-2: toxic to A549 ARE-Fluc cells in Nrf2 counterscreen; shares compounds with Nrf2 block; A549 ARE-Fluc cells, cytotoxicity counterscreen; Potency, µM (series often up to 46.1 µM), inactives show top-dose activity change, negative = cytotoxicity, actives largely listed as inhibitors; 1,400 compounds, 2% hits;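 also: cells exposed to compounds for 18 to 24 hours; % is scaled to controls: 0 for no effect and ±100 for the full control effect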
Nrf2 ARE inh: confirmation of Nrf2 inhibitors in A549 ARE reporter cells; 1,400 compounds, 74% hits; Potency, µM (doses to about 46.1 µM), for the others: top-dose activity change, negative = inhibition, most hits filed as inhibitors; shares compounds with Nrf2 block; A549 ARE-firefly luciferase reporter, luminescence; also: % is scaled to controls: 0 for no effect and ±100 for the full control effect; nearly all actives have a fitted effect of over 65% in size
Numbers without * were called inactive; ? = inconclusive; / = not tested or not shown; [ ] = another dose, or the depositor's remark. Unless noted, calls follow the shape of the dose curve; as a rule, active = well fitted curve in the direction sought with a large enough effect; inconclusive = small, poorly fitted or top-dose-only effect, or another doubt; inactive = no such curve, though single readings can be large; an effect the other way counts as inactive or inconclusive. Potency is read from the fitted curve at half-maximal effect.

SMILES	A549 tox-1	Nrf2 block	Rango complex inh	Rango dissoc inh	Nrf2 activator	FLuc counter 3	A549 tox-2	Nrf2 ARE inh
CC1CCCN(C(=O)Cn2nnc(-c3ccccc3F)n2)C1 (centres undefined)	1%	?	0%	-1%	3%	/	/	/
C[C@@H]1Cc2c(O)c(O)cc(O)c2C(=O)O1	-4%	15%	?	-8%	4%	/	/	/
Cc1ccccc1CNC(=O)c1ccc2nc(SCc3ccc(F)cc3)n(C)c2c1	-1%	?	/	/	1%	/	/	/
Cc1oc(-c2cccc(Cl)c2)nc1Cn1c(SCc2ccccc2F)nc2ccncc21	-6%	?	/	/	0%	/	/	/
N=c1ccn(Cc2ccc(F)cc2)cc1	-13%	2.3µM*	0%	-1%	-1%	?	21µM*	23µM*
COc1cc(OC)c(OC)cc1/C=C/c1ccnc2ccccc12	-17%	-12%	?	?	5%	/	/	/
Cc1cccc(NC(=O)C2CCN(c3cnccn3)CC2)c1	-2%	3%	/	/	1%	/	/	/
COc1ccc(CCN2C(=O)CC(N3CCN(S(=O)(=O)c4ccccc4)CC3)C2=O)cc1OC (centres undefined)	16%	-8%	-1%	-4%	-1%	/	/	/
CC(=O)O[C@]1(C(C)=O)CCC2C3C=C(C)C4=CC(=O)CC[C@]4(C)C3CC[C@@]21C (some centres undefined)	-7%	0.26µM*	6%	5%	0%	-11%	-8%	1.2µM*
Cc1cc(NC(=O)CSc2nc3c(sc4ccccc43)c(=O)n2CCCN2CCOCC2)n[nH]1	?	7.3µM*	0%	-8%	-1%	2%	?	10µM*
COC(=O)[C@H](CC(C)C)NC(=O)Cn1cnc2c(NCc3ccccc3)ncnc21	1%	4%	-2%	-1%	0%	/	/	/
O=C(NCC1CCCO1)c1cc(Br)c(Br)s1 (centres undefined)	4%	-24%	-5%	-6%	0%	/	/	/
CC(OC(=O)/C=C/c1cccs1)C(=O)NC1CCCCC1C (centres undefined)	-12%	-8%	2%	4%	-1%	/	/	/
CN(c1cccc(NC(=O)CN(c2ccc(C34CC5CC(CC(C5)C3)C4)cc2)S(C)(=O)=O)c1)S(C)(=O)=O	?	7.3µM*	0%	-1%	2%	-6%	?	21µM*
Cn1cc(/C=C/c2cc[n+](C)cc2)c2cc(F)ccc21	?	1.6µM*	?	?	8%	1%	-26%	1.6µM*
Cc1cc(NC(=O)c2cc(-c3ccc(F)cc3)on2)nn1Cc1ccc(Cl)cc1	-14%	6.5µM*	/	/	0%	0%	-10%	2.9µM*
COc1cccc(C2c3c(ncn(-c4cccnc4)c3=N)Oc3ccc4ccccc4c32)c1 (centres undefined)	-6%	-2%	/	/	/	/	/	/
